Bioassay records as filed in PubChem.
rCAG binder: binders of r(CAG) RNA repeats, primary screen, biochemical, fluorescence; r(CAG) RNA repeat, TO-PRO-1 dye displacement fluorescence; inhibition, % at 3 µM; 1.3% of 370,000 active;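 active means inhibition above the plate cutoff, the mean of all test compounds on that plate plus 3 SD, cut at about 35% in these data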;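 further: 0% = DMSO alone and 100% = 100 µM mitoxantrone as full dye displacement; higher means more dye released from RNA so lower well fluorescence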
FAS TE block: FAS thioesterase domain inhibitors, primary screen, biochemical, fluorescence intensity, uHTS; 0.67% of 360,000 active; recombinant FAS-TE, OMFH fluorogenic substrate, fluorescence endpoint; AID 602261, 2012; inhibition, % at 15 µM;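 active means compounds whose normalised, plate-corrected inhibition of enzyme fluorescence in the single-dose primary screen is 50% or more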;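 further: 0% = DMSO with enzyme and 100% = substrate without enzyme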
GRIN3A LBD mod: binders of NR3A ligand-binding domain, primary screen, biophysical, differential scanning fluorimetry, uHTS; NR3A LBD differential scanning fluorimetry, Tm shift; 0% = protein alone, 100% = glycine-bound protein; Tm shift relative to glycine control, % at 25 µM; 2.5% of 340,000 active; AID 1259313, 2017;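 active means melting temperature shift of at least 10% of the positive control shift, at one fixed dose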
MPTP block: mitochondrial permeability transition pore inhibitors, primary screen, biochemical, isolated mouse mitochondria, absorbance; Ca2+ swelling absorbance, 30 min; AID 602449, 2012; inhibition, % at 10 µM; 1.4% of 360,000 active;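 active means inhibition of 50% or more, scaled per plate between neutral and stimulator controls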;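 further: 0% = DMSO wells given calcium and 100% = 1 mM EGTA wells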
Myeloid diff MLP: induction of myeloid progenitor differentiation, primary screen, cell-based, flow cytometry, MLPCN library | ER-HoxA9 myeloid progenitors, lysozyme-GFP differentiation | calls only at 10 µM | 1% of 360,000 active;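 active means normalized GFP-positive differentiation at or above the plate's own cutoff, the solvent-only control mean plus 3 SD; inconclusive means no clear call, values can overlap the other calls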;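 further: cells exposed to compound for four days before flow analysis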
MPTP counter: fluorescence retest of MPTP screen hits in isolated mitochondria, single concentration. membrane potential, Rhodamine 123 fluorescence. AID 624504, 2012. inhibition, % at 10 µM. 78% of 5,000 active. shares compounds with MPTP block; in the data active means inhibition above about 22%;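 further: 0% = DMSO vehicle and 100% = positive control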
MPTP abs DR: mitochondrial permeability transition pore inhibitors, dose response, biochemical, absorbance, uHTS hits | 58% of 780 active | IC50, µM | isolated mitochondria swelling | shares compounds with MPTP block; in the data active means IC50 below about 20 µM
MPTP counter DR: fluorescent counter-screen in isolated mitochondria, dose response, counter-screen for MPTP inhibitor project, biochemical, fluorescence, uHTS hits. shares compounds with MPTP block. isolated mitochondria counterscreen, fluorescence read-out. IC50, µM. 49% of 780 active; in the data active means IC50 below about 80 µM
Active calls of the source: *; i = inactive; u = inconclusive; x = no result shown; + = active, no number. Sampled rows, rich in hits. Any-hit rate of the full collection: about 5.7%.

SMILES	rCAG binder	FAS TE block	GRIN3A LBD mod	MPTP block	Myeloid diff MLP	MPTP counter	others
COC(=O)c1cc2c(c3c4ccccc4n(S(C)(=O)=O)c13)C(=O)N(Cc1ccccc1)C2	13.8	x	x	x	x	x
Cn1nc(-c2ccccc2)c(C(O)c2ccc(Cl)cc2)c1Cl (centres undefined)	-5.2	5.4	-0.1	2.6	i	x
Fc1ccc(NC(=S)N2CCCN(c3ccc(C(F)(F)F)cn3)CC2)c(F)c1	0.1	19.3	-2.1	71.2*	i	44.5*
CCOC(=O)C1(CC2CCCCO2)CCN(C(=O)Nc2ccc(C(=O)OC)cc2)CC1 (centres undefined)	-10.1	2.1	8.8	56.5*	i	60.9*
CC(C)(C)NS(=O)(=O)c1cc(C(=O)Nc2sccc2C#N)ccc1Cl	23.1	-8.0	1.8	75.2*	i	57.0*
C[C@H]1CN([C@@H](C)CO)C(=O)CCCn2nncc2CO[C@@H]1CN(C)CC1CC1	1.4	x	x	x	x	x
CCOc1cc(/C=C2\N=C(SCC)SC2=O)cc([N+](=O)[O-])c1OC(C)=O	28.4	1.9	6.3	104.0*	i	37.1*
c1ccc2c(C[C@@H]3CNCCN3CC3CCCCC3)cccc2c1	10.5	-54.0	-0.8	53.7*	+	-12.2
O=C(NNc1nc2ccccc2s1)Nc1ccc(Cl)c(Cl)c1	12.6	4.8	15.9*	73.5*	i	75.2*
Cc1ccccc1-n1nc(C(=O)c2cccs2)cc(-c2nc3ccccc3[nH]2)c1=N	4.6	15.0	0.6	90.9*	i	98.1*
CCOc1ccc2[nH]c3c(NCCC(C)C)ncnc3c2c1	5.8	1.4	-4.7	78.0*	i	67.1*
O=C(Nc1ccc(Nc2ccccc2)cc1)c1ccc(Cl)c([N+](=O)[O-])c1	17.3	36.5	24.4*	66.7*	i	64.1*
COC(=O)[C@H](Cc1ccccc1)N1CC(N2CCCC2)CS1(=O)=O (some centres undefined)	3.4	x	x	x	x	x
O=C(NCCNC(=O)c1cc(OCC(F)(F)F)ccc1OCC(F)(F)F)Nc1cccc(C(F)(F)F)c1	-2.7	29.6	4.6	72.3*	i	88.2*
Cc1ccccc1OCC(=O)Nc1ccc(C(N)=O)cc1	0.3	-6.8	-11.9	2.3	i	x
CC1(C)CC(=O)C(=Cc2cn(CCC#N)nc2-c2ccc(Cl)cc2)C(=O)C1	-3.5	-3.7	-4.9	76.8*	i	59.0*
CCOC(=O)c1nc(C)nc(Sc2n[nH]c(-c3cc(C(F)(F)F)cc(C(F)(F)F)c3)n2)c1C	4.7	10.9	12.8*	65.3*	i	71.7*
COc1ccc(CCNC(=O)c2cc([N+](=O)[O-])ccc2N2CCOCC2)cc1	-1.3	25.2	-0.4	-1.3	i	x
CCC(=O)Nc1ccc(C(=O)COC(=O)C(CCSC)NC(=O)COc2ccccc2)cc1 (centres undefined)	5.7	2.1	0.3	-1.0	i	x
CCOc1ccccc1-n1nnnc1SCC(=O)N1CCCC1=O	2.0	-6.1	-1.6	-1.2	i	x
CC(C)c1noc2ncc(C(=O)c3cc(Cl)cc(Cl)c3O)cc12	46.8*	6.0	-2.1	93.8*	i	105.3*
CCCCCN=C(N)N/N=C/c1c[nH]c2ccc(OC)cc12	11.6	-8.9	-2.2	85.1*	i	23.2*
COc1ccccc1CNC(=O)C1CCN(S(=O)(=O)c2ccc(-n3cnnn3)cc2)CC1	1.3	1.2	1.6	0.5	i	x
COc1ccc(NC(=O)CNC(=O)Cn2c(C)cc3ccccc3c2=O)cc1OC	0.8	-4.9	1.2	70.0*	i	24.2*
COc1ccc(NC(=O)c2ccc(-c3ccc(-c4noc(C)n4)cc3C)cc2)cc1N1CCN(C)CC1	2.9	8.1	2.0	80.6*	u	-18.9
SMILES	rCAG binder	FAS TE block	GRIN3A LBD mod	MPTP block	Myeloid diff MLP	MPTP counter	others
NS(=O)(=O)c1ccc(NC(=O)CSc2nnc(-c3cccs3)o2)cc1	3.5	x	x	x	x	x
COc1cc(-c2coc3c(C(=O)NCc4ccc(OC)c(OC)c4)cccc23)ccc1O	9.4	-1.9	x	73.0*	u	58.3*
CCOC(=O)[C@@H]1[C@H]2COc3ccc(Br)cc3[C@@H]2N2C(=O)N(c3ccc(C)cc3)C(=O)[C@]12C	-3.4	36.5	3.5	-1.6	i	x
Cc1ccc(N/N=C(\C#N)C(=O)c2ccsc2)cc1	21.9	0.0	3.1	51.7*	i	71.9*
O=C(Nc1ccc(Cl)cc1)Nc1nnc(CSCc2ccccc2Cl)s1	5.2	3.6	-4.9	79.1*	i	56.8*
Cc1ccc(-c2nnc(NCc3ccccc3)c3ccccc23)cc1	2.7	13.9	-10.0	65.1*	i	84.8*
O=C(Nc1ccc([N+](=O)[O-])cc1)Nc1cnccn1	3.3	4.8	-17.7	69.3*	i	89.0*
Cc1ccc(C(=O)N2O[C@]34C=C[C@]25C[C@@H](O)CC[C@]5(C)C3CC[C@]2(C)[C@@H]([C@H](C)/C=C/[C@H](C)C(C)C)CC[C@H]24)cc1 (some centres undefined)	2.3	x	x	x	x	x
Fc1ccc(NC(=S)Nc2cc(-c3ccccc3)[nH]n2)cc1Cl	19.0	20.4	26.3*	66.3*	i	82.1*
CC(C)C[C@H]1COc2cccc(F)c2S(=O)(=O)N1	1.4	x	x	x	x	x
COCCNC(=O)CC(=O)N/N=C/c1ccc(C(=O)OC)cc1	-1.1	-0.2	-1.6	3.1	i	x
Cc1ccc(NC(=O)C2CCN(c3nnc(-n4cccc4)s3)CC2)c(C)c1	9.1	x	x	x	x	x
CCOc1cc(CNC(C)(C)CO)cc(Br)c1OCc1ccc(Cl)cc1Cl	2.5	11.4	1.4	7.4	i	x
COc1ccc(CNC(=O)c2cccc3c(-c4ccc(F)c(F)c4)coc23)cc1OC	x	20.1	x	87.5*	i	79.7*
Cc1ccc(S(=O)(=O)NCC2CCN(C(=O)C(=O)c3cccs3)CC2)cc1	0.9	x	x	x	x	x
Nc1nonc1-n1nnc(C(=O)N/N=C/c2c(Cl)cccc2Cl)c1CSC1=NCCS1	5.0	15.1	-2.4	2.0	i	x
Cc1ccc(Cc2c(C)c(C#N)c3[nH]c4ccccc4n3c2=O)cc1	6.8	3.9	3.6	88.6*	i	70.2*
CCN(CC)c1ccc(NC(=O)/C=C/c2cc(Br)ccc2OC)cc1	11.5	19.8	-2.1	1.7	i	x
COc1ccc(S[C@]2(C(=O)N3CCN(c4ncccn4)CC3)CC(=O)N(P(=O)(OC)OC)[C@@H]2c2ccc(OC)cc2)cc1	2.1	x	x	x	x	x
